Measured values from PubChem BioAssay (EPA / NIEHS).
Several values for one entry are separate records, joined by “and”; a condition that tells them apart may be missing. Equal entries are not always repeated. Some structures have more than one record in an assay (separate samples or runs), and their calls can disagree. Activity calls are given as the source filed them. The calls were made as follows: active = hit-call score of the fitted dose curve at least 0.9, where 1 is the maximum; inactive = score below 0.9.

Legend:
[1] = read-out: TIMP metallopeptidase inhibitor 1 (TIMP1), TIMP1 (gene 7076); assay: BSK_hDFCGF_TIMP1: BioMAP Diversity Plus: hDFCGF Assay for TIMP metallopeptidase inhibitor 1 (TIMP1) Biomarker Activity (AID 2283062); conditions: primary human foreskin fibroblasts; actives raise or lower the signal
How it was run: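 ELISA readout of TIMP-1 from human dermal foreskin fibroblast cultures 24 h post-dosing. Curves were fitted in both directions against DMSO baseline, with SRB total-protein staining in parallel cultures as a cytotoxicity check.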

[2] = read-out: Monokine induced gamma interferon (MIG), CXCL9 (gene 4283); assay: BSK_hDFCGF_MIG: BioMAP Diversity Plus: hDFCGF Assay for Monokine induced gamma interferon (MIG) Biomarker Activity (AID 2283063); conditions: primary human foreskin fibroblasts; actives raise or lower the signal
How it was run: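 Fibroblasts (human foreskin, primary) dosed, 24 h, MIG by ELISA; fit bidirectional vs DMSO.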

[3] = read-out: Matrix Metallopeptidase 1 (MMP1), MMP1 (gene 4312); assay: BSK_hDFCGF_MMP1: BioMAP Diversity Plus: hDFCGF Assay for Matrix Metallopeptidase 1 (MMP1) Biomarker Activity (AID 2283064); conditions: primary human foreskin fibroblasts; actives raise or lower the signal
How it was run: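 MMP1 levels quantified by ELISA 24 h after dosing human dermal fibroblast cultures, with parallel SRB total-protein staining for overt cytotoxicity. Data fitted in both directions against DMSO baseline.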

[4] = read-out: Vascular cell adhesion molecule 1 (VCAM1), VCAM1 (gene 7412); assay: BSK_hDFCGF_VCAM1: BioMAP Diversity Plus: hDFCGF Assay for Vascular cell adhesion molecule 1 (VCAM1) Biomarker Activity (AID 2283065); conditions: primary human foreskin fibroblasts; actives raise or lower the signal;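 as to AC50: VCAM-1 protein level quantified by ELISA after 24 h chemical exposure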
How it was run: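 ELISA read-out of VCAM-1 on human skin fibroblasts, 24 h post-dose; gain or loss of signal fitted bidirectionally against DMSO baseline.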

[5] = read-out: Plasminogen activator inhibitor-1 (PAI1), SERPINE1 (gene 5054); assay: BSK_hDFCGF_PAI1: BioMAP Diversity Plus: hDFCGF Assay for Plasminogen activator inhibitor-1 (PAI1) Biomarker Activity (AID 2283066); conditions: primary human foreskin fibroblasts; actives raise or lower the signal
How it was run: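 Fibroblasts from human foreskin were treated with test chemical. After 24 h, PAI-1 was measured by ELISA. Activity was fitted in both directions relative to DMSO.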

[6] = read-out: Interferon-gamma inducible Protein 10 (IP10), CXCL10 (gene 3627); assay: BSK_KF3CT_IP10: BioMAP Diversity Plus: KF3CT Assay for Interferon-gamma inducible Protein 10 (IP10) Biomarker Activity (AID 2283068); conditions: primary human keratinocytes with fibroblasts; actives raise or lower the signal
How it was run: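 In a primary skin co-culture of keratinocytes and fibroblasts, IP-10 is quantified by ELISA at 24 h after dosing. SRB staining of parallel wells monitors overt toxicity. Curves are fitted both directions against DMSO.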

[7] = BSK_KF3CT_SRB: Viability Assessment in the BioMAP Diversity Plus: KF3CT Assay (AID 2283069); conditions: primary human keratinocytes with fibroblasts;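 also: total protein by sulforhodamine B staining as a cytotoxicity measure; read 24 h after compound addition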
How it was run: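 Cytotoxicity was gauged by SRB staining (0.1% SRB, 10% TCA fixation, 560 nm) of parallel cultures at 24 h. The cells were primary human skin keratinocytes co-cultured with fibroblasts, and activity was fitted in both directions against DMSO.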

[8] = read-out: Interleukin-1 alpha (IL1a), IL1A (gene 3552); assay: BSK_KF3CT_IL1a: BioMAP Diversity Plus: KF3CT Assay for Interleukin-1 alpha (IL1a) Biomarker Activity (AID 2283070); conditions: primary human keratinocytes with fibroblasts; actives raise or lower the signal
How it was run: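 IL-1a was detected by ELISA 24 h after chemical treatment of a co-culture of human skin keratinocytes and foreskin fibroblasts. Gain or loss of signal was fitted against the DMSO baseline.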

[9] = read-out: TIMP metallopeptidase inhibitor 2 (TIMP2), TIMP2 (gene 7077); assay: BSK_KF3CT_TIMP2: BioMAP Diversity Plus: KF3CT Assay for TIMP metallopeptidase inhibitor 2 (TIMP2) Biomarker Activity (AID 2283071); conditions: primary human keratinocytes with fibroblasts; actives raise or lower the signal
How it was run: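 Chemicals were dosed onto human skin primary co-cultures of keratinocytes and foreskin fibroblasts, and TIMP-2 was measured by ELISA after 24 hours. Activity in either direction was fitted relative to DMSO.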

[10] = read-out: Transforming growth factor beta 1 (TGFb1), TGFB1 (gene 7040); assay: BSK_KF3CT_TGFb1: BioMAP Diversity Plus: KF3CT Assay for Transforming growth factor beta 1 (TGFb1) Biomarker Activity (AID 2283072); conditions: primary human keratinocytes with fibroblasts; actives raise or lower the signal
How it was run: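 KF3CT co-culture (keratinocytes + fibroblasts), 24 h exposure → TGF-b1 ELISA → bidirectional fit, DMSO = baseline. Parallel SRB total-protein staining (0.1% SRB, 10% TCA fixation, 560 nm) for cytotoxicity.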

[11] = read-out: C-C motif chemokine 2 (Homo sapiens) (UniProt P13500); assay: BSK_KF3CT_MCP1: BioMAP Diversity Plus: KF3CT Assay for Monocyte Chemoattractant Protein 1 (MCP1/CCL2) Biomarker Activity (AID 2283073); conditions: primary human keratinocytes with fibroblasts; actives raise or lower the signal
How it was run: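 KF3CT skin co-culture (keratinocytes/foreskin fibroblasts), 24 h post-dose; MCP-1 by ELISA; gain/loss of signal fit bidirectionally vs DMSO baseline.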

[12] = read-out: urokinase plasminogen activator (uPA), PLAU (gene 5328); assay: BSK_KF3CT_uPA: BioMAP Diversity Plus: KF3CT Assay for urokinase plasminogen activator (uPA) Biomarker Activity (AID 2283075); conditions: primary human keratinocytes with fibroblasts; actives raise or lower the signal
How it was run: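 ELISA read-out of uPA 24 h after dosing human skin keratinocytes co-cultured with foreskin fibroblasts. Signal change fitted both ways relative to DMSO; sulforhodamine B on parallel cultures marks overt cytotoxicity.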

CD40, CD40 (gene 958) = assay: BSK_LPS_CD40: BioMAP Diversity Plus: LPS Assay for CD40 Biomarker Activity (AID 2283076); conditions: primary human HUVEC with PBMC; actives raise or lower the signal
How it was run: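 ELISA readout of CD40 in HUVEC/PBMC co-culture (BSK_LPS system), 24 h post-dosing; bidirectional curve fit, DMSO baseline; parallel SRB total-protein staining for cytotoxicity.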

[13] = read-out: E-selectin (Homo sapiens) (UniProt P16581); assay: BSK_LPS_Eselectin: BioMAP Diversity Plus: LPS Assay for Eselectin Biomarker Activity (AID 2283077); conditions: primary human HUVEC with PBMC; actives raise or lower the signal
How it was run: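 ELISA readout of E-selectin, 24 h post-dose, HUVEC + PBMC co-culture (LPS system). Gain or loss of signal vs DMSO baseline, bidirectional fit.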

[14] = read-out: Interleukin-8 (IL8), CXCL8 (gene 3576); assay: BSK_LPS_IL8: BioMAP Diversity Plus: LPS Assay for Interleukin-8 (IL8) Biomarker Activity (AID 2283078); conditions: primary human HUVEC with PBMC; actives raise or lower the signal
How it was run: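 HUVEC + PBMC co-culture, LPS-activated; test chemicals dosed, IL-8 read by ELISA at 24 h. Bidirectional curve fit vs DMSO baseline (gain or loss of signal).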

[15] = BSK_LPS_SRB: Viability Assessment in the BioMAP Diversity Plus: LPS Assay (AID 2283079); conditions: primary human HUVEC with PBMC;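 also: total protein by sulforhodamine B absorbance as a cytotoxicity measure; measured one day after compound addition; fitted in both directions against DMSO so loss or gain of signal counts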
How it was run: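 HUVEC + PBMC co-culture, LPS-stimulated; compound 24 h. 10% TCA fix, 0.1% SRB stain, A560. Bidirectional fit vs DMSO.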

[16] = read-out: Interleukin-1 alpha (IL1a), IL1A (gene 3552); assay: BSK_LPS_IL1a: BioMAP Diversity Plus: LPS Assay for Interleukin-1 alpha (IL1a) Biomarker Activity (AID 2283080); conditions: primary human HUVEC with PBMC; actives raise or lower the signal
How it was run: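 HUVEC/PBMC co-culture, LPS system; 24 h after dosing; IL-1a by ELISA; gain or loss of signal fitted bidirectionally vs DMSO baseline.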

[17] = read-out: Monocyte Chemoattractant Protein-1 (MCP1), CCL2 (gene 6347); assay: BSK_LPS_MCP1: BioMAP Diversity Plus: LPS Assay for Monocyte Chemoattractant Protein-1 (MCP1) Biomarker Activity (AID 2283081); conditions: primary human HUVEC with PBMC; actives raise or lower the signal;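 as to AC50: secreted MCP-1 protein quantified by ELISA in culture supernatant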
How it was run: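 ELISA read-out of MCP-1 after 24 h chemical dosing of a human umbilical vein endothelial cell/peripheral blood mononuclear cell co-culture stimulated with LPS. Gain or loss of signal fitted relative to DMSO controls.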

[18] = read-out: Intercellular Adhesion Molecule 1 (ICAM1), ICAM1 (gene 3383); assay: BSK_KF3CT_ICAM1: BioMAP Diversity Plus: KF3CT Assay for Intercellular Adhesion Molecule 1 (ICAM1) Biomarker Activity (AID 2283067); conditions: primary human keratinocytes with fibroblasts; actives raise or lower the signal
How it was run: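 ELISA readout of ICAM-1; KF3CT human skin co-culture (keratinocytes + foreskin fibroblasts), 24 h post-dose; gain/loss fit vs DMSO baseline.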

[19] = read-out: Matrix Metallopeptidase 9 (MMP9), MMP9 (gene 4318); assay: BSK_KF3CT_MMP9: BioMAP Diversity Plus: KF3CT Assay for Matrix Metallopeptidase 9 (MMP9) Biomarker Activity (AID 2283074); conditions: primary human keratinocytes with fibroblasts; actives raise or lower the signal;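 also: MMP9 protein level quantified by ELISA in the co-culture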
How it was run: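 MMP-9 quantified by ELISA after 24 h chemical treatment of primary human skin keratinocyte/fibroblast co-cultures; gain or loss fitted against DMSO, with parallel SRB staining (0.1% SRB, 560 nm) for overt cytotoxicity.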

Measured: AC50

E-selectin (Homo sapiens), sequence (P16581 whole entry, looked up): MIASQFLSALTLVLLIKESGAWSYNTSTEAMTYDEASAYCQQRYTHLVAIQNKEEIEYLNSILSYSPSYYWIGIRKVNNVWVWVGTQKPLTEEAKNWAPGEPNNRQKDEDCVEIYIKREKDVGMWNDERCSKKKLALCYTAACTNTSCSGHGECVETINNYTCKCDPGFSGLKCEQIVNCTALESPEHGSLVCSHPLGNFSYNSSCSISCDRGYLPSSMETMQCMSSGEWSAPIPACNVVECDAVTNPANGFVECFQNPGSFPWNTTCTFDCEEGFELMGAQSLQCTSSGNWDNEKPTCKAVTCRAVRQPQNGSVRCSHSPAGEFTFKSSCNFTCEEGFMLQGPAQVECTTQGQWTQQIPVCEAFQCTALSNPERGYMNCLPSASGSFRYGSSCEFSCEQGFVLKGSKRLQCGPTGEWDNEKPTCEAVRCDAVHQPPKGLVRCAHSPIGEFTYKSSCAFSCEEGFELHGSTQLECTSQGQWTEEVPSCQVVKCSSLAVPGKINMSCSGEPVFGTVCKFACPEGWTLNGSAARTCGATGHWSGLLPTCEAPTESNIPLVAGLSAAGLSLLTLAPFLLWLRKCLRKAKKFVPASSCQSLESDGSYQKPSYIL

O=C1c2ccc(O)c(O)c2C(=O)c2c(O)ccc(O)c21
not listed: [18] | [19]
inactive: all other assays above

O=C(O)CCC(F)(F)C(F)(F)C(F)(F)C(F)(F)C(F)(F)F
active: [3] 13.8 µM | [14] 5.95 µM
inactive: [1] | [2] | [3] | [4] | [5] | [18] | [6] | [7] | [8] | [9] | [11] | CD40, CD40 (gene 958) | [13] | [14] | [15] | [16] | [17]

O=C(CC(=O)C(F)(F)C(F)(F)C(F)(F)F)c1cccs1
inactive: [1] | [2] | [3] | [4] | [5] | [18] | [6] | [7] | [8] | [9] | [11] | CD40, CD40 (gene 958) | [13] | [14] | [16]
active: [2] 7.78 µM | [3] 7.77 µM | CD40, CD40 (gene 958) 22.9 µM | [15] 26.4 µM and 37.3 µM | [17] 30 µM and 40.4 µM

Cc1[nH]nc2c1N=C(c1ccccc1Cl)c1cc([N+](=O)[O-])ccc1N2
active: [2] 31.1 µM | [3] 2.47 µM | [5] 5.16 µM | CD40, CD40 (gene 958) 4.82 µM | [13] 6.04 µM | [14] 7.23 µM | [15] 2.08 µM | [16] 4.2 µM | [17] 5.17 µM
inactive: [1] | [4] | [6] | [7] | [8] | [9] | [10] | [11] | [12]

CCCCCc1ccc(O)cc1
active: [1] 20 µM | [2] 31.3 µM | [3] 20 µM | [4] 15.2 µM | [5] 28.5 µM | [6] 29.2 µM | [7] 12.4 µM | [8] 20 µM | [9] 10.4 µM | [10] 5.62 µM | [11] 9.12 µM | [19] 20 µM | CD40, CD40 (gene 958) 29.5 µM | [13] 31.4 µM | [14] 36.1 µM | [15] 28.4 µM | [16] 31.7 µM | [17] 31.4 µM

CCC(C)c1ccccc1O (stereo unspecified)
not listed: [12] | [19]
inactive: all other assays above
